IL1B secr inh = qHTS for Inhibitors of Inflammasome Signaling: IL-1-beta AlphaLISA Primary Screen. THP-1 LPS/ATP IL-1B secretion, AlphaLISA, 16 h; hits give low values. activity change, % at 57.5 µM. 360,000 compounds, 4.7% hits; in the data active means activity change below about -50%; inconclusive means mostly about -30% to -49%
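Secreted IL-1B measured by AlphaLISA bead assay after 16 h compound exposure of THP-1 cells; compounds (final up to 57.5 uM) added 1 h before LPS (250 ng/mL) and ATP (1.25 mM) stimulation; lower signal means less secretion.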
MCF10A rereplic = A quantitative high throughput screen for small molecules that induce DNA re-replication in MCF 10a normal breast cells; MCF 10A DNA re-replication, Hoechst nuclear intensity, 48 h; Potency, µM (top dose mostly 46.1 µM), hits mostly activators; 350,000 compounds, 2.9% hits; AID 624296, 2012; further: nearly all actives have a fitted effect of over 50% in size
RORgamma inh = qHTS for inhibitors of ROR gamma transcriptional activity. Nuclear receptor ROR-gamma (Mus musculus), P51450. 310,000 compounds, 5.4% hits. Potency, µM (highest dose often 53.6 µM), usual class: inhibitors. AID 2551, 2010. Drosophila S2 Gal4-RORgamma UAS-luciferase reporter, 20 h; further: nearly all actives have a fitted effect of over 60% in size
Target sequence (P51450 whole entry, looked up, the tested form may be a part): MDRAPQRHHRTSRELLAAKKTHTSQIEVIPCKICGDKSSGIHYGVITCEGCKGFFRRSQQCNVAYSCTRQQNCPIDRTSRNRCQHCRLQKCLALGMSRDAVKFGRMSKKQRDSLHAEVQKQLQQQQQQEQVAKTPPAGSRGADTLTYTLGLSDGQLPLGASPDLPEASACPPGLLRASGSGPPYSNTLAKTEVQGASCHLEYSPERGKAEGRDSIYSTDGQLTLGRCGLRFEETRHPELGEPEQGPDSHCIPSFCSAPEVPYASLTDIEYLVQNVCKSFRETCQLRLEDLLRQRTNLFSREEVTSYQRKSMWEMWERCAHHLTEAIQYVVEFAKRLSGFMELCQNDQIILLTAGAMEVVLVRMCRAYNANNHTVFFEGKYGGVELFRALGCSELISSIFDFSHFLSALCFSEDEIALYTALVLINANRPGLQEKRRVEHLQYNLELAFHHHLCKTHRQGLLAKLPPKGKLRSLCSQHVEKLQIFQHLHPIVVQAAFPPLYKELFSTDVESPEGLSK
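Compounds are pin-transferred onto Drosophila Schneider cells expressing a copper-inducible Gal4–ROR gamma transactivation domain fusion. After 1 hr, copper sulfate is added to 700 uM final; luciferase is read 20 hr later.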
VP16 counter = VP16 counterscreen qHTS for inhibitors of ROR gamma transcriptional activity; Drosophila S2 Gal4-VP16 UAS-luciferase, luminescence, 20 h; Potency, µM (highest dose often 53.6 µM), actives largely listed as inhibitors; 310,000 compounds, 3.5% hits; AID 2546, 2010;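 further: Gal4-VP16 expression switched on by copper sulfate through the metallothionein promoter; nearly all actives have a fitted effect of over 50% in size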
SW480 rerep = A quantitative high throughput screen for small molecules that induce DNA re-replication in SW480 colon adenocarcinoma cells; SW480 DNA re-replication, Hoechst DNA content imaging, 48 h; Potency, µM (titrated, usually from 46.1 µM), hits mostly activators; 340,000 compounds, 1.8% hits; AID 624297, 2012; further: nearly all actives have a fitted effect of over 55% in size
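DNA re-replication was detected as more nuclei of elevated Hoechst intensity after 48 hr exposure to compound (23 nL pinned per well of 250 cells).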
A number is an active result; . = inactive; ? = inconclusive; / = no result shown; [ ] = dose if it differs, or a comment. Hits are enriched below; roughly 11% of the tested compounds scored in any of these assays. Unless noted, the call rests on the fitted dose curve; in most records, active means well fitted curve in the direction sought with a large enough effect; inconclusive means small, poorly fitted or top-dose-only effect, or another doubt; inactive means no such curve, though single readings can be large; an effect the other way counts as inactive or inconclusive.

SMILES | IL1B secr inh | MCF10A rereplic | RORgamma inh | VP16 counter | SW480 rerep
CCCn1c(-c2ccc(F)cc2)nc2c(NCC(C)(C)CN(C)C)nc(C)nc21 | / | / | . | . | /
COc1cccc(CNc2nc3ccccc3n2CCN2CCCCC2)c1OC | . | ? | . | . | .
C=CCn1c(-c2cc3c(s2)CCC(CC)C3)n[nH]c1=S (stereo unspecified) | . | ? | 2.24µM | ? | .
CC1=C(C(=O)N2CCCCCC2)CC(CC(=O)NC2CCCC2)C(=O)N1Cc1ccc(F)cc1 (stereo unspecified) | . | / | / | / | /
Clc1ccc2nc(N3CCNCC3)nc(-c3ccccc3)c2c1 | -95 | ? | ? | ? | 11µM
O=C1OCCN1C(=O)[C@H]1[C@H](c2ccc(Cl)cc2)C(c2ccccc2)=NN1c1ccccc1 | . | ? | . | . | ?
CC(=N\Nc1ccc(Cl)cc1)/C(=N/O)C(=O)Nc1ccccc1 | . | . | ? | . | .
CCOc1cc(C(=O)N(C)CC(=O)Nc2cccc3ccccc23)ccc1OC | . | . | / | / | .
O=C(NC(=S)NC1CCCc2ccccc21)c1ccc(F)cc1 (stereo unspecified) | . | ? | 8.9µM | 16µM | .
Cc1ccc(NC(=S)NCc2ccc3c(c2)OCO3)cc1C | -69.1 | . | 12.6µM | ? | .
COC(=O)C[C@H]1C=C[C@H](NC(=O)C2CCOCC2)[C@@H](CO)O1 | . | / | / | / | /
CNC(=S)NNC(=O)c1cccc(C(F)(F)F)c1 | . | . | 11.2µM | .[0.365 µM] | .
O=C1/C(=C\c2cccs2)CCC/C1=C/c1cccs1 | / | . | . | . | .
CN1CCC(Oc2ccc(Sc3ccccc3)cc2)CC1 | -55 | . | . | . | .
CCN(CC)CCn1c(-c2ccccc2)nc2c(NCCOC)nc(C)nc21 | / | / | . | . | /
COc1ccc(-c2ccc(C#N)c(SCC(=O)OCc3ccccc3)n2)cc1OC | . | 9.2µM | . | . | ?
CC1(C)CC(=O)C2=C(C1)c1c(ccc3ccccc13)NC2c1cc([N+](=O)[O-])cc([N+](=O)[O-])c1O (stereo unspecified) | . | . | ? | ? | .
Clc1ccccc1/C=C/c1nc(-c2ccccn2)no1 | . | . | 2.5µM | ? | .
COC(=O)c1ccc(C(=O)OC)c(NC(=S)N2CCCCC2C)c1 (stereo unspecified) | . | . | 15.8µM | ? | .
O=[N+]([O-])c1ccc(S(=O)(=O)N2CCN(Cc3ccco3)CC2)cc1 | . | . | . | . | .
O=C1C=C(c2ccc3c(c2)oc2ccccc23)C[C@@H](c2ccc(Cl)cc2)C1 | . | . | / | / | .
COc1ccc(-c2noc(CCC(=O)NCCCN3CCN(c4ccc(F)cc4)CC3)n2)cc1 | . | . | ? | .[10 µM] | ?
CCn1c(C)nc2cc(C(=O)N/N=C(\C)c3ccc(OC)cc3O)ccc21 | . | . | 1µM | 2.8µM | .
COc1ccc(-c2cc(Cl)cc3c(=O)c4ccccc4n(C)c23)cc1F | . | ? | . | . | 18.4µM
CCCc1nn2c(-c3ccccc3)nnc2o1 | -67.0 | / | / | / | /
SMILES | IL1B secr inh | MCF10A rereplic | RORgamma inh | VP16 counter | SW480 rerep
COc1ccccc1N1CCN(S(=O)(=O)CCNC(=O)c2cccs2)CC1 | . | / | / | / | /
O=C(CSc1nc2ccccc2s1)N1N=C(c2cccs2)CC1c1ccc(F)cc1 (stereo unspecified) | . | 16µM | . | . | .
O=C1CCCC[C@@H](O)[C@H](O)C[C@H](c2ccccc2)O1 | . | / | / | / | /
Nn1c(-c2ccco2)n[nH]c1=S | . | . | . | . | .
CC1CCN(C(=O)c2ccc(N3C(=O)C4CCC(C)CC4C3=O)cc2)CC1 (stereo unspecified) | / | . | . | . | .
Cc1cc(C(=O)O)ccc1N/C=C1\CCCC(C)C1=O (stereo unspecified) | . | . | 3.5µM | 3.5µM | .
Cc1ccc(-c2ccccc2NC(=O)CS(=O)CC(=O)Nc2ccc(C)c(Cl)c2)o1 (stereo unspecified) | -77 | 26µM | ? | . | ?
COc1ccc(-c2c(O)c3cc(O)cc(O)c3oc2=O)cc1 | / | / | . | ? | /
COc1ccc(C2C(C#N)=C(N)Oc3cc4c(cc32)OCO4)cc1 (stereo unspecified) | . | 20.6µM | . | . | ?
O=C(CCN1C(=O)/C(=C/c2ccccc2)SC1=S)Nc1ccccn1 | . | . | . | . | .
COc1ccc2oc3ccccc3c(=O)c2c1 | . | . | . | . | ?
CCOc1cc(CNCCc2ccc(S(N)(=O)=O)cc2)cc(Cl)c1OCc1ccccc1 | -81.0 | . | . | ? | ?
CC1CC(C)CN(CCCNC(=O)c2cc3c(=O)[nH]c4ccccc4c3n2C)C1 (stereo unspecified) | . | . | . | . | .
CCCS/C(N)=N/N=C/c1ccccc1O | ? | ? | 0.631µM | 1.41µM | ?
CN(C)CCCN=Cc1c(-c2ccccc2)[nH]n(-c2nc3ccccc3s2)c1=O | . | . | . | . | .
CCc1ccccc1NC(=O)CN1CCN(C(=O)CNC(=O)c2ccc(-c3ccccc3)cc2)CC1 | . | 5.8µM | / | / | .
CC1=CC2=NC(=O)/C(=C\c3cccn3CCOc3cccc(C)c3)C(=N)N2O1 | -56 | ? | 16µM | ? | .
Cc1csc(SCC(=O)c2c(N)n(CC(C)C)c(=O)n(C)c2=O)n1 | . | . | . | . | .
N#C/C(=C/c1ccc(O)cc1)C(=O)NCc1ccc(Cl)cc1 | -65.3 | . | . | . | .
CCOc1ccc(NC(=S)Nc2cc(OC)c(Cl)cc2OC)cc1 | . | . | 10µM | 22.4µM | .
COc1cc(C2Nc3ccc4ncccc4c3C3=C2C(=O)CCC3)cc(OC)c1O (stereo unspecified) | . | ? | 2.82µM | . | ?
CC(C)c1ccc(C(=O)NCCCN2CCOCC2)cc1 | . | . | . | . | .
Cc1cc(SCC(=O)Nc2ccc3[nH]c(=O)[nH]c3c2)nc2ccccc12 | . | . | / | / | .
O=C1Nc2ccccc2N(O)N1c1ccc(Cl)cc1 | . | ? | . | . | .
CC(C)(C)N=C1NN=C(c2ccc(Cl)cc2)CS1 | . | . | 7.08µM | ? | .
O=C(NC(=S)Nc1cccnc1)c1cccs1 | . | . | 10µM | . | .
Cc1ccc(S(=O)(=O)N2CCOCC2)cc1NC(=O)CN(C)CC(=O)Nc1cccc(F)c1 | . | / | / | / | /
O=S(=O)(c1ccc(SCc2cccc(Cl)c2)nc1)N1CCCC1 | . | . | / | / | .
COc1ccccc1OCC(=O)N(Cc1nc(-c2ccccc2)no1)C(C)C | -59.2 | . | . | . | ?
Cc1ccc(S(=O)(=O)N2CCCC2C(=O)NCc2ccncc2)cc1 (stereo unspecified) | . | . | . | ? | .

Screens: PubChem, National Center for Advancing Translational Sciences (NCATS)
